Bioassay records as filed in PubChem BioAssay.
Tau fluor cs – counter-screen for tau fibril formation inhibitors | tau K18 P301L Alexa594 fluorescence, heparin fibrillization | Potency, µM (highest dose often 57.7 µM), for the others: top-dose activity change, negative = decrease | 280,000 tested, 0.93% active | AID 1463; note: potency is the fitted concentration of half-maximal effect; % is set by controls: 0 for no effect and ±100 for the full control effect; nearly all actives have a fitted effect of over 55% in size
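Human K18 P301L tau (15 uM unlabeled plus 0.24 uM Alexa 594-labeled, final) in 100 mM sodium acetate pH 7 was mixed with compound and 20 uM heparin and incubated 6 hr at 37 C.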
Tau ThT inhib – tau fibrillization inhibition (ThT binding); P10636; recombinant tau K18 P301L (four-repeat tau fragment), heparin-induced fibrillization, ThT fluorescence; Potency, µM (doses to about 57.4 µM), without a hit: at the highest dose activity, negative = inhibition, actives largely listed as inhibitors; 270,000 tested, 2.1% active; AID 1460; note: potency is the fitted concentration of half-maximal effect; % is set by controls: 0 for no effect and ±100 for the full control effect; nearly all actives have a fitted effect of over 55% in size
Target sequence (P10636 561-689 P618L limits assumed): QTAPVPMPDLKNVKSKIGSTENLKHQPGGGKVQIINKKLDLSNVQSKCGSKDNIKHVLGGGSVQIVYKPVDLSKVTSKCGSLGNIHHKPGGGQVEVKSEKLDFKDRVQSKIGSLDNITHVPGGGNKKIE
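Tau K18 P301L fragment (15 uM unlabeled plus 0.24 uM Alexa 594-labeled) in 100 mM sodium acetate pH 7 with compound, fibrillization induced by 20 uM heparin for 6 hr at 37 C. Thioflavin T (30 uM) added, fluorescence read after 1 hr (ex 450, em 510 nm).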
CBFb-RUNX1 inh – CBF-beta/RUNX1 interaction disruption. 230,000 tested, under 10 active. AlphaScreen CBFb-His/RUNX1-biotin binding, biochemical. Potency, µM (titrated, usually from 59.8 µM), inactives show top-dose activity, negative = inhibition, most hits filed as inhibitors. Q01196+Q13951; note: % of control where 0% means no effect
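AlphaScreen proximity signal reports loss of binding between His-tagged CBF-beta and biotin-labelled RUNX1, each at 30 nM. Proteins are pre-associated for 20 minutes, compounds added for 15 minutes, then beads for 90 minutes, all at ambient temperature.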
KDM4E inh – JMJD2E (human) inhibition. B2RXH2. JMJD2E catalytic domain, FDH-coupled NADH fluorescence (FDH is formaldehyde dehydrogenase). Potency, µM (titrated, usually from 57.1 µM), without a hit: at the highest dose activity change, negative = inhibition, usual class: inhibitors. 230,000 tested, 1.6% active; active = well fitted inhibition curve with a large enough effect, not every such curve was filed as active; inconclusive = small, poorly fitted or top-dose-only effect, or another doubt; inactive = no such curve, though single readings can be large or run the other way;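 note: potency is the fitted concentration of half-maximal effect; 0% = wells with enzyme and -100% = buffer wells without enzyme; nearly all actives have a fitted effect of over 50% in size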
Target sequence (B2RXH2 1-337 limits assumed): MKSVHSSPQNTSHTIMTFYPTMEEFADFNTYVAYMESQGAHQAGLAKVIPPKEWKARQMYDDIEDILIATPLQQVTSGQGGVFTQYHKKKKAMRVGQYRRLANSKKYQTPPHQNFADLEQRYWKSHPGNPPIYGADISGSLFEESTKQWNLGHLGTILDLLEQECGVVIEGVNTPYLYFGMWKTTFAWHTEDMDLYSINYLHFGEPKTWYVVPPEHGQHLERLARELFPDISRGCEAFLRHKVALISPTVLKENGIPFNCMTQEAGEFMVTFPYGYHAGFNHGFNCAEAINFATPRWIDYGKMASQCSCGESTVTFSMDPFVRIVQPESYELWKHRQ
Tau FP inhib – tau fibrillization inhibition (FP); K18 P301L tau heparin fibrillization, Alexa594 FP, 6 h; Potency, µM (series often up to 57.7 µM), without a hit: at the top dose activity, negative = inhibition, usual class: inhibitors; 280,000 tested, 0.39% active; AID 1468; note: potency is the fitted concentration of half-maximal effect; % is set by controls: 0 for no effect and ±100 for the full control effect; nearly all actives have a fitted effect of over 55% in size
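Recombinant K18 P301L […], labeled with Alexa 594 at 0.24 uM over 15 uM unlabeled; heparin inducer 20 uM final; 37 C, 6 hr; FP endpoint.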
LMNA splice mod – changes lamin A minigene splicing in HeLa cells; Potency, µM (highest dose often 46.1 µM), inactives show at the highest dose ratio change, negative = inhibition, actives largely listed as inhibitors; HeLa LMNA splicing GFP/RFP minigene ratio, 48 h; 200,000 tested, 0.01% active; AID 1487; active = well fitted inhibition curve with a large enough effect in the signal ratio, with a control signal flat, not every such curve was filed as active; inconclusive = small, poorly fitted or top-dose-only effect, or effect the other way, or a change in a side signal; the % refers to the signal ratio; note: potency is the fitted concentration of half-maximal effect; % is set by controls: 0 for no effect and ±100 for the full control effect
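Read-out is the ratio of GFP to DsRed2 object intensity, acquired by 488 nm laser-scanning cytometry on HeLa lamin A-EGFP minigene reporter cells. Compound incubation 48 hrs at 37 °C in Opti-MEM with 2% FBS; DMSO 0.5% final.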
An asterisk follows results filed as active; ? = inconclusive; / = not tested or not shown; [ ] = remark or other dose. Rows were chosen to be rich in hits. Some 3.2% of all compounds tested hit in one or more screens of this group. Unless noted, calls come from the whole dose curve; as a rule, active = well fitted curve in the direction sought with a large enough effect; inconclusive = small, poorly fitted or top-dose-only effect, or another doubt; inactive = no such curve, though single readings can be large; an effect the other way counts as inactive or inconclusive.

SMILES | Tau fluor cs | Tau ThT inhib | CBFb-RUNX1 inh | KDM4E inh | Tau FP inhib | LMNA splice mod
CC(C)c1ccc(NC(=O)C2CCCN2S(=O)(=O)c2ccc3nc(-c4ccccc4)[nH]c3c2)cc1 (stereo unspecified) | 11µM*[quencher] | 9% | / | / | 14µM* | /
CCS(=O)(=O)N1N=C(c2ccc(C)cc2)CC1c1cc2ccc(OC)cc2nc1Cl (stereo unspecified) | ? | -9% | / | / | 40µM* | /
O=S(=O)(NNc1nccc(C(F)(F)F)n1)c1cccc(Cl)c1Cl | -18% | 22µM* | 4% | 0% | ? | /
COc1ccc(C2CC(=O)N3C(=C2C#N)SCC3(O)c2ccccc2)cc1 (stereo unspecified) | -21% | -10% | -24% | 136% | 7% | ?
CC(=O)C1=C(O)C(=O)N(CCCN2CCOCC2)C1c1ccccc1[N+](=O)[O-] (stereo unspecified) | ? | 25µM* | 12% | ? | ? | /
CCn1nc([N+](=O)[O-])c(C(C#N)c2nc3cc(C(F)(F)F)ccc3s2)c(Cl)c1=O (stereo unspecified) | 6.3µM*[quencher] | 4.5µM* | / | 6% | 20µM* | ?
COc1cccc([C@@H]2Oc3ccc(OC)cc3C[C@H]2OC(=O)Nc2cc(OC)c(OC)c(OC)c2)c1 | ? | -4% | -9% | 10% | -3% | /
COc1ccc(C2NC(=O)c3c(sc4c3CCN(C)C4)N2)cc1O (stereo unspecified) | -23% | 5.6µM* | / | / | -7% | /
CCOC(=O)/C(=N\Nc1ccccc1)c1csc(Nc2ccc(C)cc2)n1 | 7.1µM*[quencher] | ? | -6% | -13% | 8% | 0%
CCn1c(Cl)c(C=O)s/c1=N\S(=O)(=O)c1ccccc1 | -27% | 8.9µM* | -5% | 6% | 7.1µM* | /
CCc1ccc(C(=O)c2cn(CC(=O)Nc3ccc(OC)c(OC)c3)c3ccc(C)cc3c2=O)cc1 | -28% | 7% | / | / | 5% | /
Cc1cc2nn(-c3ccccc3)nc2cc1NC(=O)Cc1ccc(Cl)cc1 | -12% | -14% | / | / | -7% | /
COc1ccc2cc(C#N)c(=O)oc2c1 | / | / | 13% | / | / | /
COc1ccc2nc(SCC(=O)Nc3ccc4c(c3)OCCO4)[nH]c2c1 | -28% | ? | -4% | 8% | 3% | 2%
CCCn1cc(S(=O)(=O)c2cccc(Cl)c2)c(=O)c2cc(F)c(N3CCOCC3)cc21 | -11% | -4% | / | / | -1% | ?
CC1=C(C#N)c2nc(N)c(C#N)c(C)c2/C1=C\c1ccc(-c2ccccc2C(=O)O)o1 | ? | 8.9µM* | ? | ? | ? | -29%[46 µM]
Cc1ccccc1C1C2=C(Nc3[nH]n(-c4ccccc4)c(=O)c31)c1ccccc1C2=O (stereo unspecified) | ? | 14µM* | ? | -11% | -4% | ?
CC(=Nc1ccccc1)C1=C(O)CC(C)(C)CC1=O | -10% | -6% | -2% | 0% | 7% | /
COc1cccc(NC(=O)Nc2nnc(CC(=O)Nc3ccccc3)s2)c1 | ? | -3% | -5% | -29% | 13µM* | /
O=C(Nc1ccc(F)cc1F)N1CCCN(c2ccc([N+](=O)[O-])cn2)CC1 | -12% | -20% | -3% | -2% | -2% | ?
COc1ccc(-n2c(C)cc(/C=N/Nc3nnc(C)n3N)c2C)cc1 | -27% | 28µM* | -6% | ? | ? | 1%
O=C1[C@H]2[C@H]3[C@H](O)[C@H](O)C/C(=N/OC[C@@H](O)COCc4ccco4)[C@H]3CC[C@@H]2C(=O)N1C1CCCCC1 | -18%[11.6 µM] | -11%[11.5 µM] | 12%[13.1 µM] | / | -10%[11.6 µM] | /
CCCCOc1ccc(CNC(=O)CN2CCSc3ccccc32)cc1 | ? | ? | / | / | 7% | ?
CN=C(c1ccco1)n1c(=S)nc(-c2ccco2)n(C)c1=S | -22% | 28µM* | 0% | ? | ? | 16%
Cc1ccc(NS(=O)(=O)c2cc(C(=O)O)ccc2Cl)c(C)c1 | -2% | 4% | -2% | -1% | -4% | -20%
SMILES | Tau fluor cs | Tau ThT inhib | CBFb-RUNX1 inh | KDM4E inh | Tau FP inhib | LMNA splice mod
C/C(=N/Nc1ccc(C(=O)O)cc1)c1ccc(O)c(O)c1O | -22% | 11µM* | 1% | 8.9µM* | ? | 1%
Cc1ccccc1OCCNc1cc(N2CCCCC2)ccc1[N+](=O)[O-] | ? | ? | ? | 2% | 0% | -3%[0.0737 µM]
CCc1cc(-c2[nH]ncc2-c2ccc3c(c2)OCO3)c(O)cc1O | 14µM*[quencher] | ? | -27% | ? | ? | ?
Cc1cc(C)c(S(=O)(=O)Nc2cc(SCC(=O)O)c(O)c3ccccc23)cc1C | ? | 13µM* | -10% | 28µM* | 25µM* | ?
O=C1Nc2ccccc2Oc2cc(Oc3ccccc3)ccc21 | ? | ? | / | / | 2% | /
CC[C@H](C)[C@H](NC(=O)[C@H](CC(C)C)NC(=O)[C@H](CC(N)=O)NC(=O)[C@@H](NC(=O)[C@@H](N)Cc1ccc(O)cc1)[C@@H](C)CC)C(=O)N[C@@H](Cc1ccc(O)cc1)C(=O)N[C@@H](CCCN=C(N)N)C(=O)N[C@@H](CC(C)C)C(=O)N[C@@H](CCCN=C(N)N)C(=O)N[C@@H](Cc1ccc(O)cc1)C(N)=O | / | / | 13% | / | / | /
COc1ccc(NC(=O)c2cccs2)cn1 | -20% | -13% | 2% | -3% | -9% | /
O=C(O)c1cc(NN=Nc2ccc(Br)cc2)cc([N+](=O)[O-])c1 | -28% | 14µM* | 4% | ? | 1% | /
